Source: PubChem BioAssay (several laboratories)
PAFAH2 FP inh: PAFAH2 (human) inhibition; inhibition, % at 3.39 µM; actives 0.99% (n = 340,000); AID 492956; recombinant PAFAH2, FP-rhodamine activity probe, fluorescence polarization; Q99487;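 active = inhibition above the mean over all tested compounds plus 3 SD, cut at about 30% in these data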;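 note: inhibitors block probe labeling of enzyme so polarization drops; 0% = enzyme with DMSO and 100% = wells lacking PAFAH2 protein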
PAFAH1B2 FP inh: inhibitors of human PAFAH1B2; P68402; recombinant PAFAH1B2, FP-rhodamine activity probe, fluorescence polarization; inhibition, % at 3.39 µM; actives 1.2% (n = 340,000); AID 492953;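 active = inhibition above the mean of all tested compounds plus 3 SD, cut at about 24% in these data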;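 note: 0% = enzyme with DMSO and 100% = wells lacking PAFAH1B2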
Target sequence (P68402 whole entry, looked up): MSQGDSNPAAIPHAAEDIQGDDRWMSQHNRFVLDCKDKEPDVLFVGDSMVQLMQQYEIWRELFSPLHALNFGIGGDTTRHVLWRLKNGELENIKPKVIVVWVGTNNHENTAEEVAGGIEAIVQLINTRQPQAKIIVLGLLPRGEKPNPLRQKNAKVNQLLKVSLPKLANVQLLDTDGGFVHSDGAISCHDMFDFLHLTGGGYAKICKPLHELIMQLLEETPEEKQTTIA
ATG4B inh: inhibitors of human ATG4B cysteine protease; inhibition, % at 8.33 µM; ATG4B cleavage of LC3-PLA2, NBD-HPC fluorescence, 1 h; Q9Y4P1; actives 0.51% (n = 340,000); in the data active = inhibition above about 40%
pPAFAH FP inh: inhibitors of human plasma PAF acetylhydrolase (pPAFAH). AID 463082. inhibition, % at 3.39 µM. actives 1.5% (n = 330,000). Q13093. recombinant pPAFAH, FP-rhodamine probe fluorescence polarization;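 active = inhibition above the mean inhibition across the screen plus 3 SD, cut at about 25% in these data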;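 note: inhibitors block binding of the rhodamine activity-based probe so polarization drops; 0% = enzyme with DMSO and 100% = wells lacking pPAFAH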
PAFAH1B3 inh: blocks human PAF acetylhydrolase 1B catalytic subunit 3; recombinant PAFAH1B3, FP-rhodamine probe, fluorescence polarization; actives 0.28% (n = 340,000); inhibition, % at 3.39 µM; Q15102;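 active = inhibition above the screen-wide average of all tested compounds plus 3 SD, cut at about 25% in these data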;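 note: 0% = enzyme with DMSO only and 100% = wells lacking PAFAH1B3 protein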
Target sequence (Q15102 whole entry, looked up): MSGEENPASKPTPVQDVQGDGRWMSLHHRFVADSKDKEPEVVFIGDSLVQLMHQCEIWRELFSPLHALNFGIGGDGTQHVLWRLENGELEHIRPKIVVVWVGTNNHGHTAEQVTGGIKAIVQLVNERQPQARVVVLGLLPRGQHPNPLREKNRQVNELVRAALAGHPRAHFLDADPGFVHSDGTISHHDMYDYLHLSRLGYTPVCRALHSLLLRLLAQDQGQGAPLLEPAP
DAGLB inh: diacylglycerol lipase beta (human) inhibition. Q8NCG7. HEK293T DAGLB membrane lysate, EnzChek fluorogenic substrate. AID 504411. inhibition, % at 5.17 µM. actives 0.059% (n = 340,000); in the data active = inhibition above about 34%;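 note: 0% = enzyme with vehicle and 100% = wells lacking enzyme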
Starred values were filed as active, the others as inactive; nt = no result given. Only some compounds are listed: those with a hit (about 3% of all), similar ones and a draw of the others.

SMILES | PAFAH2 FP inh | PAFAH1B2 FP inh | ATG4B inh | pPAFAH FP inh | PAFAH1B3 inh | DAGLB inh
CN(C)c1ccc(C=Nc2ccc(N(C)C)cc2)cc1 | 0 | 6 | -6 | 19 | 5 | 7
OCCN(CCO)c1ccc(C(c2ccccc2Cl)c2ccc(N(CCO)CCO)cc2Cl)c(Cl)c1 | 22 | 9 | 32 | 25* | 20 | 4
O=C(O)c1cnn(-c2nc(-c3ccc(Br)cc3)cs2)c1C(F)(F)F | 2 | 40* | 3 | 10 | 13 | 7
Cc1ccccc1NS(=O)(=O)c1cccc(C(=O)Nc2cccc(C(=O)O)c2)c1 | 1 | 4 | 8 | 27* | 1 | 0
CCc1ccc2[nH]c(O)c(N=NC3=NC(=O)CS3)c2c1 | -5 | 34* | -3 | 24 | 9 | 8
O=C(NN=C1CCN(Cc2ccccc2)CC1)c1ccccc1O | 0 | 4 | -5 | 3 | 4 | 0
Cc1ccc(NCCCn2ccc(NC(=O)OCc3ccccc3)nc2=O)cc1C | 4 | 7 | 0 | nt | 3 | 3
CCN(Cc1nc2cc(Cl)ccc2c(=O)[nH]1)C(=O)c1cc(C2CC2)nn1-c1ccccc1 | 2 | -2 | 11 | nt | -2 | 1
CCOC(=O)c1ccc2c(c1)C1C=CCC1C(C(=O)OCC)N2 (stereo not drawn) | 10 | 3 | -2 | 28* | 15 | 9
Cc1ccc(OCCC(=O)OCC(=O)NC2CCCC(C)C2C)cc1 (stereo not drawn) | -3 | 34* | -2 | 22 | 5 | -3
CCC(C)Nc1nc(N)c([N+](=O)[O-])c(Nc2cc(OC)ccc2OC)n1 (stereo not drawn) | 13 | 6 | -6 | 29* | 9 | 2
COc1ccc(C(NC(=O)C(C)C)c2ccc3cccnc3c2O)cc1 (stereo not drawn) | 2 | -1 | -3 | 5 | 5 | 13
CCN(CC)CCn1c(SCC(=O)Nc2ccc3c(c2)CCC3)nc2ccccc2c1=O | 6 | 25* | -3 | 2 | -6 | -7
CCOC(=O)N1CCc2cc(OC)c(OC)c3c2c1cc1cc(OC)c(OC)cc13 | 19 | 8 | 1 | nt | 12 | 2
CCc1nnc(SCC(=O)Nc2nc(C)c(C(=O)N(C)C)s2)n1CC | -1 | 3 | -1 | 3 | -3 | 1
O=C(O)c1cc(-n2nnnc2SCc2ccc([N+](=O)[O-])cc2)ccc1Cl | 4 | 26* | 1 | 7 | 4 | -3
COc1ccc(Cl)cc1C(=O)NN=C1CCCC1 | 4 | -1 | -1 | 3 | -2 | -1
CC(C)NC(=O)NC(=O)COC(=O)/C=C/c1ccc2c(c1)OCO2 | 7 | 2 | 1 | -4 | 5 | 0
CC(C)(C)C1CCC(=O)C(C2(O)C(=O)Nc3ccccc32)C1 (stereo not drawn) | 0 | 27* | -5 | 5 | 10 | -2
COc1ccccc1NC(=O)N(Cc1cccs1)Cc1cc2cc3c(cc2[nH]c1=O)OCO3 | 3 | -3 | 20 | -2 | 1 | 4
CC(C)CCn1c(SCC(=O)Nc2ccccc2C(F)(F)F)nc2nccnc2c1=O | 1 | 2 | 3 | 2 | 2 | 1
Cc1c(C)n(C)c2ccc(C(=O)NCCN3CCOCC3)cc12 | -10 | -5 | -1 | -11 | -13 | -1
CC(=O)Nc1ccc2nc3c(=O)n(C)c(=O)n(C)c3nc2c1 | 5 | 8 | -2 | 30* | 16 | -1
COc1ccccc1N1CCN(C(=O)CCC(=O)N2CCN(c3ccc(F)cc3)CC2)CC1 | 6 | 7 | -3 | 1 | 8 | -1
CC1CCCC(NC(=O)c2cccc(S(=O)(=O)NCc3ccccc3)c2)C1C (stereo not drawn) | 1 | 30* | 5 | 3 | 0 | -4
SMILES | PAFAH2 FP inh | PAFAH1B2 FP inh | ATG4B inh | pPAFAH FP inh | PAFAH1B3 inh | DAGLB inh
COc1ccc2nc3n(c(=O)c2c1)-c1ncccc1C(=O)NC3C (stereo not drawn) | nt | nt | nt | nt | nt | 2
CN1CCN(CC(=O)c2ccccc2F)CC1 | 3 | 0 | -1 | 1 | 13 | 2
O=C1N[C@H](Cc2ccccc2)COC(=O)[C@@H](Cc2ccc(F)cc2)CC/C=C/C[C@H]1CC(=O)N(CCO)Cc1ccccc1 | 28 | 6 | -5 | 29* | -3 | -2
Cc1ccccc1COC(=O)c1cc([N+](=O)[O-])ccc1N1CCOCC1 | -14 | 4 | 1 | 4 | -4 | -5
CCOc1ccc(NS(=O)(=O)c2ccc(C(=O)N3CCN(c4ncccn4)CC3)cc2)cc1 | -6 | 4 | -4 | 27* | 9 | -2
CNC(=O)c1ccc(-c2sc3nc(N4CCOCC4)c4c(c3c2N)CCCC4)o1 | -2 | 1 | -3 | 27* | 3 | 6
